Source: PubChem BioAssay (EPA / NIEHS)
Results filed as inconclusive are left out. Activity calls are given as the source filed them. Rule for the calls, unless noted: active = hit-call score of the fitted dose curve at least 0.9, where 1 is the maximum; inconclusive = response in the unintended direction; inactive = score below 0.9.

Legend:
[1] = BSK_4H_Eotaxin3: BioMAP Diversity Plus: 4H Assay for Eotaxin 3 Biomarker Activity (AID 2283000; active = hit-call score of the fitted dose curve at least 0.9, where 1 is the maximum; inactive = score below 0.9;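 note: CCL26 protein level quantified by ELISA in parallel with SRB cytotoxicity check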); conditions: primary human endothelial cells (HUVEC); actives raise or lower the signal
Outline: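 Human umbilical vein endothelial cells (BSK_4H system) dosed with test chemical; Eotaxin-3 (CCL26) measured by ELISA 24 h after dosing. Bidirectional curve fitting relative to DMSO negative control as baseline.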

[2] = target: human Peroxisome Proliferator-activated Receptor alpha (PPARa), PPARA (gene 5465) (UniProt Q07869); assay: ATG_PPARa_TRANS: Attagene TRANS-FACTORIAL HepG2 Assay for human Peroxisome Proliferator-activated Receptor alpha (PPARa) (AID 2283001)
Outline: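 Reporter transcripts from GAL4-UAS units in transfected HepG2 were quantified 24 h after dosing. Detection used reverse transcription, PCR, fluorescent primer extension and capillary electrophoresis, with DMSO as baseline.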

[3] = read-out: Intercellular Adhesion Molecule 1 (ICAM1), ICAM1 (gene 3383); assay: BSK_3C_ICAM1: BioMAP Diversity Plus: 3C Assay for Intercellular Adhesion Molecule 1 (ICAM1) Biomarker Activity (AID 2283003; active = hit-call score of the fitted dose curve at least 0.9, where 1 is the maximum; inactive = score below 0.9); conditions: primary human endothelial cells (HUVEC); actives raise or lower the signal
Outline: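 Human vascular endothelial primary cells, 3C conditions, 24 h treatment. ICAM-1 by ELISA.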

[4] = target: human Retinoic Acid Receptor beta (RARb), RARB (gene 5915) (UniProt P10826); assay: ATG_RARb_TRANS: Attagene TRANS-FACTORIAL HepG2 Assay for human Retinoic Acid Receptor beta (AID 2283004)
Outline: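 Induction of reporter mRNA from a chimeric RARb-Gal4 construct was measured by RT-PCR, FAM labelling, HpaI digestion and capillary electrophoresis. Measurements followed 24 h compound treatment of transiently transfected human HepG2 liver cells, with DMSO as baseline.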

[5] = BSK_3C_Proliferation: Cell Proliferation Assessment in the BioMAP Diversity Plus: 3C Assay (AID 2283006; active = hit-call score of the fitted dose curve at least 0.9, where 1 is the maximum; inactive = score below 0.9); conditions: primary human endothelial cells (HUVEC)
Outline: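 Proliferation of human vascular endothelial primary cells after 48 h dosing, quantified as SRB-stained protein at 560 nm relative to DMSO.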

[6] = target: Peroxisome proliferator-activated receptor gamma (Homo sapiens) (UniProt P37231); assay: ATG_PPARg_TRANS: Attagene TRANS-FACTORIAL HepG2 Assay for human Peroxisome Proliferator-activated Receptor-gamma (PPARg) (AID 2283007)
Outline: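 Endpoint reflects upward reporter mRNA change versus DMSO controls. Setup: transiently transfected HepG2, GAL4-UAS reporters driven by chimeric NR-Gal4, 24 h incubation, RT-PCR with capillary electrophoresis read-out.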

[7] = target: Nuclear receptor subfamily 1 group I member 2 (Homo sapiens) (UniProt O75469); assay: ATG_PXR_TRANS: Attagene TRANS-FACTORIAL HepG2 Assay for human Pregnane X Receptor (PXR) (AID 2283008)
Outline: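 HepG2 cells transiently transfected with GAL4-UAS reporter units and PXR-Gal4 chimera, exposed 24 h. Reporter mRNA quantified by RT-PCR, fluorescent labelling, HpaI digestion and capillary electrophoresis; gain of signal vs DMSO.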

[8] = target: human Retinoic Acid Receptor gamma (RARg), RARG (gene 5916) (UniProt P13631); assay: ATG_RARg_TRANS: Attagene TRANS-FACTORIAL HepG2 Assay for human Retinoic Acid Receptor gamma (RARg) (AID 2283009)
Outline: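 HepG2, RARg-GAL4 TRANS system, 24 h exposure; reporter mRNA by RT-PCR + CE fluorescence; increase over DMSO.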

[9] = target: human RAR-related Orphan Receptor beta (RORb), RORB (gene 6096) (UniProt Q92753); assay: ATG_RORb_TRANS: Attagene TRANS-FACTORIAL HepG2 Assay for human RAR-related Orphan Receptor beta (RORb) (AID 2283010)
Outline: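 In this TRANS-format test, human HepG2 cells express chimeric NR-Gal4 fusion proteins driving GAL4-UAS reporters. After 24 h dosing, reporter transcripts are measured by fluorescent RT-PCR/capillary electrophoresis, with DMSO as negative control.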

[10] = target: human RAR-related Orphan Receptor gamma (RORg), RORC (gene 6097) (UniProt P51449); assay: ATG_RORg_TRANS: Attagene TRANS-FACTORIAL HepG2 Assay for human RAR-related Orphan Receptor gamma (RORg) (AID 2283011)
Outline: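 Reporter transcripts from a transfected RORg-GAL4 chimera in HepG2 cells were quantified 24 h after dosing by RT-PCR, 6-FAM labelling, HpaI digestion and capillary electrophoresis; increases over DMSO baseline were fitted.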

[11] = target: human Retinoid X Receptor beta (RXRb), RXRB (gene 6257) (UniProt P28702); assay: ATG_RXRb_TRANS: Attagene TRANS-FACTORIAL HepG2 Assay for human Retinoid X Receptor beta (RXRb) (AID 2283013)
Outline: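 Multiplexed TRANS reporter assay in HepG2; 24 h dosing; reporter mRNA by RT-PCR/CE fluorescence; gain-of-signal relative to DMSO.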

[12] = target: human Thyroid Receptor alpha (THRa1), THRA (gene 7067) (UniProt P10827); assay: ATG_THRa1_TRANS: Attagene TRANS-FACTORIAL HepG2 Assay for human Thyroid Receptor alpha (THRa1) (AID 2283014)
Outline: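 Transcripts from GAL4-UAS-driven reporters, measured after 24 h compound exposure by RT-PCR plus capillary electrophoresis of 6-FAM-labeled fragments, were fitted for gain of signal relative to DMSO. Cells: transiently transfected HepG2 expressing NR-Gal4 chimeras.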

[13] = read-out: E-selectin (Homo sapiens) (UniProt P16581); assay: BSK_3C_Eselectin: BioMAP Diversity Plus: 3C Assay for Eselectin Biomarker Activity (AID 2283015; active = hit-call score of the fitted dose curve at least 0.9, where 1 is the maximum; inactive = score below 0.9); conditions: primary human endothelial cells (HUVEC); actives raise or lower the signal
Outline: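 E-selectin ELISA readout, fitted bidirectionally relative to DMSO, taken 24 h post-dosing in HUVEC cultures of the 3C system. Overt cytotoxicity tracked with sulforhodamine B staining of parallel wells.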

[14] = read-out: Interleukin-1 alpha (IL1a), IL1A (gene 3552); assay: BSK_BE3C_IL1a: BioMAP Diversity Plus: BE3C Assay for Interleukin-1 alpha (IL1a) Biomarker Activity (AID 2283016; active = hit-call score of the fitted dose curve at least 0.9, where 1 is the maximum; inactive = score below 0.9); conditions: primary human bronchial epithelial cells; actives raise or lower the signal
Outline: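 Cultures of primary human bronchial epithelial cells receive test chemical. After 24 h, IL-1a is quantified by ELISA, while parallel wells are fixed in TCA and SRB-stained for total protein. Changes in either direction are fitted relative to DMSO.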

[15] = read-out: Monocyte Chemoattractant Protein-1 (MCP1), CCL2 (gene 6347); assay: BSK_3C_MCP1: BioMAP Diversity Plus: 3C Assay for Monocyte Chemoattractant Protein-1 (MCP1) Biomarker Activity (AID 2283017; active = hit-call score of the fitted dose curve at least 0.9, where 1 is the maximum; inactive = score below 0.9); conditions: primary human endothelial cells (HUVEC); actives raise or lower the signal
Outline: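 MCP-1 was measured by ELISA 24 h after dosing in primary HUVEC 3C cultures and fitted in both directions relative to DMSO; cytotoxicity was checked by SRB total-protein staining in parallel wells.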

[16] = read-out: Monocyte Chemoattractant Protein-1 (MCP1), CCL2 (gene 6347); assay: BSK_4H_MCP1: BioMAP Diversity Plus: 4H Assay for Monocyte Chemoattractant Protein-1 (MCP1) Biomarker Activity (AID 2283018; active = hit-call score of the fitted dose curve at least 0.9, where 1 is the maximum; inactive = score below 0.9); conditions: primary human endothelial cells (HUVEC); actives raise or lower the signal
Outline: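 Readout: MCP-1 ELISA on compound-treated HUVEC, sampled 24 h post-dosing. Baseline and negative control DMSO; bidirectional fit. Overt toxicity checked alongside by sulforhodamine B protein staining at time of biomarker measurement.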

[17] = target: human Peroxisome Proliferator-activated Receptor delta (PPARd), PPARD (gene 5467) (UniProt Q03181); assay: ATG_PPARd_TRANS: Attagene TRANS-FACTORIAL HepG2 Assay for human Peroxisome Proliferator-activated Receptor delta (PPARd) (AID 2283002)
Outline: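 Read-out is induced reporter mRNA, quantified by RT-PCR with fluorescent labelling and capillary electrophoresis after 24 h dosing. Cells are HepG2 transiently carrying multiple GAL4-UAS reporter units driven by exogenous NR-GAL4 chimeras; DMSO serves as baseline.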

[18] = target: Retinoic acid receptor alpha (Homo sapiens) (UniProt P10276); assay: ATG_RARa_TRANS: Attagene TRANS-FACTORIAL HepG2 Assay for human Retinoic Acid Receptor alpha (RARa) (AID 2283005)
Outline: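 Reporter transcripts, measured by RT-PCR with fluorescent labeling and capillary electrophoresis after 24 h dosing, reflect activity of an exogenous human RARa–GAL4 fusion in transiently transfected HepG2. Fitted for increase relative to DMSO.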

[19] = target: Retinoic acid receptor RXR-alpha (Homo sapiens) (UniProt P19793); assay: ATG_RXRa_TRANS: Attagene TRANS-FACTORIAL HepG2 Assay for human Retinoid X Receptor alpha (RXRa) (AID 2283012)
Outline: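 Cells (HepG2) carried transiently transfected GAL4-responsive reporter units. Following a 24 h chemical incubation, reporter mRNA induction was read via RT-PCR fragment analysis; DMSO served as negative control and baseline.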

[20] = read-out: Human Leukocyte Antigen - DR isotype (HLADR), HLA-DRA (gene 3122); assay: BSK_3C_HLADR: BioMAP Diversity Plus: 3C Assay for Human Leukocyte Antigen - DR isotype (HLADR) Biomarker Activity (AID 2283019; active = hit-call score of the fitted dose curve at least 0.9, where 1 is the maximum; inactive = score below 0.9); conditions: primary human endothelial cells (HUVEC); actives raise or lower the signal
Outline: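 Bidirectional fitting against DMSO was applied to the HLA-DR ELISA signal from human umbilical vein endothelial cells, 24 h post-dose. Cytotoxicity came from parallel SRB total-protein staining; 3C proliferation was counted by SRB at 48 h.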

Measured: AC50

Chain of Nuclear receptor subfamily 1 group I member 2 (Homo sapiens) (O75469 whole entry, looked up, the tested form may be a part): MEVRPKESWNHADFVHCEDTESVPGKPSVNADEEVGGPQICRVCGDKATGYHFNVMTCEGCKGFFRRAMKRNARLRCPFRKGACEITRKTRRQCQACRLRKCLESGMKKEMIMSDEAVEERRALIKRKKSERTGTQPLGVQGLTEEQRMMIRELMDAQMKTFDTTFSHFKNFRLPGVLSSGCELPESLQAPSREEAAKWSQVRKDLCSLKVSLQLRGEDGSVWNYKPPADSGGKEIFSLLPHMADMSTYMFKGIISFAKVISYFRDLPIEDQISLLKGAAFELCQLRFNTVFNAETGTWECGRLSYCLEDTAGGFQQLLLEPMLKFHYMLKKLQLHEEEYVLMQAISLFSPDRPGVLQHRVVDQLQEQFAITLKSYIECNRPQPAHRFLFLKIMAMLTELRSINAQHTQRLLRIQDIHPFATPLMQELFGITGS
Chain of Retinoic acid receptor alpha (Homo sapiens) (P10276 whole entry, looked up, the tested form may be a part): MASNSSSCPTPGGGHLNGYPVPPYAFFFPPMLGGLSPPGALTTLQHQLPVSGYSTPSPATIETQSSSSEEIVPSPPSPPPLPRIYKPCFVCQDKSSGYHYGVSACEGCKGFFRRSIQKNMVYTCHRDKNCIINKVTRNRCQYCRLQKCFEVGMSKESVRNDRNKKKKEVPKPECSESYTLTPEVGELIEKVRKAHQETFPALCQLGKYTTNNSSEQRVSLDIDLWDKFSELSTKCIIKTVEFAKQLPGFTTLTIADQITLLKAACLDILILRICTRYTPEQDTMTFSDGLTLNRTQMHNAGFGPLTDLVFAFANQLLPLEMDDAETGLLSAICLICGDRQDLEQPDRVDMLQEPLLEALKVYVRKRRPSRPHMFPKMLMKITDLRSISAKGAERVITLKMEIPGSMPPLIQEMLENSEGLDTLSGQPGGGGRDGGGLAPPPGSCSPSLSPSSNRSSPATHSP
Chain of human Retinoic Acid Receptor beta (RARb), RARB (gene 5915) (P10826 whole entry, looked up, the tested form may be a part): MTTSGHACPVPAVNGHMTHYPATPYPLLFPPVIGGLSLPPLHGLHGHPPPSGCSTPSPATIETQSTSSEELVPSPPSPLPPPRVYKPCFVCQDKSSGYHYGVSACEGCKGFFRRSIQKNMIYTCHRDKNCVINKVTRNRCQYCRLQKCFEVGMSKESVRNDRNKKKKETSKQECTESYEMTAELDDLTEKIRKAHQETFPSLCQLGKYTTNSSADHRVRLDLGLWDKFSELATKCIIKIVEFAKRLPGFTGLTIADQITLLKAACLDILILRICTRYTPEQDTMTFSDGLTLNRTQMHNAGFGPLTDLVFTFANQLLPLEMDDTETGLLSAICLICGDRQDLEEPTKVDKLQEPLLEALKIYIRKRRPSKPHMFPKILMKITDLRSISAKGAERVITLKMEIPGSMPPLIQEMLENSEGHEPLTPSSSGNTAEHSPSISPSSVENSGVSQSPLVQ
Chain of E-selectin (Homo sapiens) (P16581 whole entry, looked up): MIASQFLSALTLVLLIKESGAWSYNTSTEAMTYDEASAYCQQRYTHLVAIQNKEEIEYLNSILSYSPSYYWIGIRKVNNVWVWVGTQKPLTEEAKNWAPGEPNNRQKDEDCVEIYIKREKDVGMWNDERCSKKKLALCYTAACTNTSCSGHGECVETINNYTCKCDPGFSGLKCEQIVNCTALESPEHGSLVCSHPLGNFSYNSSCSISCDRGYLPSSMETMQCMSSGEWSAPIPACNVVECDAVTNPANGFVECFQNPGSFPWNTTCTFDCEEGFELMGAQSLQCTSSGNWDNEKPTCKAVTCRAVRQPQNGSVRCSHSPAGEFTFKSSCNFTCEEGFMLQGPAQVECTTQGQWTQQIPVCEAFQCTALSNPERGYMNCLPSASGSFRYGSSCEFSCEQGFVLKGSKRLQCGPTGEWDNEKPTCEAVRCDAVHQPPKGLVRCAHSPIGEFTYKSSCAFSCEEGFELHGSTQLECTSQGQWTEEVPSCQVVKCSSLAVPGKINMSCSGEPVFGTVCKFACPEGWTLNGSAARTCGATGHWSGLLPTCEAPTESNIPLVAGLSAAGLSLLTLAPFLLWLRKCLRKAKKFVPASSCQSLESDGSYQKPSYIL
Chain of Retinoic acid receptor RXR-alpha (Homo sapiens) (P19793 whole entry, looked up, the tested form may be a part): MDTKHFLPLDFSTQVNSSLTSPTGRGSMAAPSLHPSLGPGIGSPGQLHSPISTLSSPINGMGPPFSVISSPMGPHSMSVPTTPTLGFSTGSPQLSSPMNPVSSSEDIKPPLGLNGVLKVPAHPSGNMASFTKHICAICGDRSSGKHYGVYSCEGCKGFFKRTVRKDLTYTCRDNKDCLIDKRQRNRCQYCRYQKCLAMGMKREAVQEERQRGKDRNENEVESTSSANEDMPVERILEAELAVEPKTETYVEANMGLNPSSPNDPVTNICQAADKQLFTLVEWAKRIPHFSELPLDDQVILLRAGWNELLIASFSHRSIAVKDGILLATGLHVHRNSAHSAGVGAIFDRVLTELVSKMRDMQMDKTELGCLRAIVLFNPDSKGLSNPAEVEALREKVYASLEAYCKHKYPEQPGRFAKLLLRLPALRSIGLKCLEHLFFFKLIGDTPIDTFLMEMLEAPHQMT
Chain of human Peroxisome Proliferator-activated Receptor delta (PPARd), PPARD (gene 5467) (Q03181 whole entry, looked up, the tested form may be a part): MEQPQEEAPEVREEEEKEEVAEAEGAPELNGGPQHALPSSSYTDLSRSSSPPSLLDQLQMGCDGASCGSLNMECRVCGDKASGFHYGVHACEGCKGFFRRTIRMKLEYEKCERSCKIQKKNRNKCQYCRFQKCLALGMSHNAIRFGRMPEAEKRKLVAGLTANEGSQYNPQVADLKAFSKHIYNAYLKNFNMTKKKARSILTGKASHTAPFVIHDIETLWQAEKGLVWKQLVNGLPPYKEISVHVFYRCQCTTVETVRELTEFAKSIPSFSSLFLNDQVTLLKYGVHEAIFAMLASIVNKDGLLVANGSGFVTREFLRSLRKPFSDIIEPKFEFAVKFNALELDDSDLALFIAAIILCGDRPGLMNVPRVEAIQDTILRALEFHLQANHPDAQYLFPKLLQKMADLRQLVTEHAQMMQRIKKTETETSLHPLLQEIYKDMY
Chain of Peroxisome proliferator-activated receptor gamma (Homo sapiens) (P37231 whole entry, looked up, the tested form may be a part): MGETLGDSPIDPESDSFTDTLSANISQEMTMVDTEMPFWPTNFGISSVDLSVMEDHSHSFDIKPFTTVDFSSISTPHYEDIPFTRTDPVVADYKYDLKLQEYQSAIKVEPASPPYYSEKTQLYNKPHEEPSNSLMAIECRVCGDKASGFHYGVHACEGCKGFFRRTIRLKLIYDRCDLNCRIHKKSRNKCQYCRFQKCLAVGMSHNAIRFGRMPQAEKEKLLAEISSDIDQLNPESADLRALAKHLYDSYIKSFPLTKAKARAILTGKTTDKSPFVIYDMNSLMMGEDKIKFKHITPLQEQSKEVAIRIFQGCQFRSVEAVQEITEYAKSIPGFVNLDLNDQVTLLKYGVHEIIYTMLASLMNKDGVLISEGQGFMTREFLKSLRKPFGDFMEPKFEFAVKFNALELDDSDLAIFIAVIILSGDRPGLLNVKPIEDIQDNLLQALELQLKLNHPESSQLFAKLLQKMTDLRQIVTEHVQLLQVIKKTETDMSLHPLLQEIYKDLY
Chain of human RAR-related Orphan Receptor gamma (RORg), RORC (gene 6097) (P51449 whole entry, looked up, the tested form may be a part): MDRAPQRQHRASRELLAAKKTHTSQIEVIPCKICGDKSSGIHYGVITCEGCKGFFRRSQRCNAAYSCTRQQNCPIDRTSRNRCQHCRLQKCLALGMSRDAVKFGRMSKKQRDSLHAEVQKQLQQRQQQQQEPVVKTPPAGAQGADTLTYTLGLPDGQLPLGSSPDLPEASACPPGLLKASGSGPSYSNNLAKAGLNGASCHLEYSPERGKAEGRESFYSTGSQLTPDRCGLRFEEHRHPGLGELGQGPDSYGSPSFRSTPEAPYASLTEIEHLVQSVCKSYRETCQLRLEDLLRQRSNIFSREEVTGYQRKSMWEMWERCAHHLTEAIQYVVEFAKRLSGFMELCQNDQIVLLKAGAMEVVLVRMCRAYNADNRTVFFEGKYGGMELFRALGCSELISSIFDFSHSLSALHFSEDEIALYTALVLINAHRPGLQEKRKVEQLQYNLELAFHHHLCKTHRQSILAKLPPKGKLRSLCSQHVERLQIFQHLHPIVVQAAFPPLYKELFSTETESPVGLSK
Chain of human Retinoid X Receptor beta (RXRb), RXRB (gene 6257) (P28702 whole entry, looked up): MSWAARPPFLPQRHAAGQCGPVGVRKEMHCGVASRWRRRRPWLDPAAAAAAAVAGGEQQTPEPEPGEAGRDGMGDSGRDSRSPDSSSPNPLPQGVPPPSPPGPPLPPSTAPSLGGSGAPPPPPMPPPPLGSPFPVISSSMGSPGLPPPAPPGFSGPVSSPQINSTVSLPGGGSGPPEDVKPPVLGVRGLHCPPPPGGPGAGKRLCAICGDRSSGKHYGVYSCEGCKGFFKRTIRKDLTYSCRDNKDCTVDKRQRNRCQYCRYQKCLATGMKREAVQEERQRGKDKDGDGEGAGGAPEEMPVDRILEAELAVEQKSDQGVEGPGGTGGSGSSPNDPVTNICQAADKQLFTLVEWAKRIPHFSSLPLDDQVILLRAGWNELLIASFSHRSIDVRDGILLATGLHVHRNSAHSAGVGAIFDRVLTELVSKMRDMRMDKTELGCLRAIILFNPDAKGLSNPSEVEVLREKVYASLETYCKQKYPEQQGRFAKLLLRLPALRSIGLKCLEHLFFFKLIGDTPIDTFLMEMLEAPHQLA
Chain of human Peroxisome Proliferator-activated Receptor alpha (PPARa), PPARA (gene 5465) (Q07869 whole entry, looked up, the tested form may be a part): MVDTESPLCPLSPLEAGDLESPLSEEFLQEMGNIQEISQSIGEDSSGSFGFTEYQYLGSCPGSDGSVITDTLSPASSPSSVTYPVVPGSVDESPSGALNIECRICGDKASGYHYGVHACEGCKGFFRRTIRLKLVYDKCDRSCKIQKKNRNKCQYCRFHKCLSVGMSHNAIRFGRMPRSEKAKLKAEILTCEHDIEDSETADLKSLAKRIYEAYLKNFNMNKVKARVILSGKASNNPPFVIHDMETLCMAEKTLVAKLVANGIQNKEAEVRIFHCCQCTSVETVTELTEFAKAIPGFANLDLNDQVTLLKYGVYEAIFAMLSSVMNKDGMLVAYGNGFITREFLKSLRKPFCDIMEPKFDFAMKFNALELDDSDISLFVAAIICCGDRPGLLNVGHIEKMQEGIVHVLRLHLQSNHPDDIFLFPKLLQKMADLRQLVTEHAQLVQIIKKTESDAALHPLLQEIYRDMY

O=C(c1ccccc1)c1ccc(O)cc1O
active: [6] 42.5 µM | [11] 35 µM
not listed: [17] | [18] | [19] | [20]
inactive: all other assays above

O=C1c2c(O)ccc(Nc3ccc(CCO)cc3)c2C(=O)c2c([N+](=O)[O-])ccc(O)c21
active: [3] 20 µM | [6] 13 µM | [7] 6.55 µM | [12] 30 µM | [13] 4.35 µM | [16] 30.4 µM | [20] 10.6 µM
not listed: [1] | [5] | [9] | [11]
inactive: all other assays above

CCN(CC)c1ccc(C=O)cc1
active: [7] 27.7 µM
not listed: [2] | [4] | [5] | [8] | [10] | [14] | [18] | [19]
inactive: all other assays above

OCC(O)CC(F)(F)C(F)(F)C(F)(F)C(F)(F)C(F)(F)C(F)(F)C(F)(F)C(F)(F)F (stereo unspecified)
not listed: [5] | [10] | [11] | [20]
inactive: all other assays above

C[Si](Cl)(Cl)CCC(F)(F)C(F)(F)C(F)(F)C(F)(F)C(F)(F)C(F)(F)F
not listed: [6] | [7] | [8] | [9] | [11] | [12] | [14] | [20]
inactive: all other assays above

Cc1ccc(O)c(-n2nc3ccccc3n2)c1
active: [11] 20.4 µM
not listed: [7] | [8] | [10] | [18] | [20]
inactive: all other assays above

O=C1C=CC(=O)N1c1ccc(Cc2ccc(N3C(=O)C=CC3=O)cc2)cc1
active: [3] 9.7 µM | [13] 8.52 µM | [15] 8.09 µM | [16] 7.61 µM | [20] 5.74 µM
not listed: [1] | [4] | [5] | [8] | [14]
inactive: all other assays above

CC(C)(C)c1cc(CCC(=O)NCCCCCCNC(=O)CCc2cc(C(C)(C)C)c(O)c(C(C)(C)C)c2)cc(C(C)(C)C)c1O
active: [7] 0.0823 µM
inactive: [1] | [3] | [6] | [19] | [13] | [15] | [16] | [20]
